The source of these data is paper PMC7819943, “Rice protein-binding microarrays: a tool to detect cis-acting elements near promoter regions in rice”.

Whole data set: some 68,000 sequences, median “fluorescence intensity (a.u.)” near 9,100, cut for the highest 2% near 16,000. This is one part of a sample in which the highest values are shown more often than they occur.

The target in this assay is OsWRKY34 (Oryza sativa, UniProt Q0JBA9 1-250). Put plainly: protein-binding microarray (RPBM); PBS, 2% BSA, 51.3 ng/ul salmon testes DNA, 50 uM zinc acetate, 200 nM TF, 25 C, 1 h; high values mean tight binding. The conditions noted are these: protein: recombinant; tags: N-terminal polyhistidine and DsRed monomer fusion (pET32a); label: CyDye5-dUTP incorporated in the synthesized complementary strand; 3' TTTTT single-stranded linker to array surface; dsDNA, one strand shown. The gist of the method: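 The binding signal for each feature is its fluorescence intensity in arbitrary units. An Axon 4000B scanner was used to read a custom Agilent array that had been made double-stranded with Cy5-dUTP primer extension, blocked with 2% BSA, incubated at 25 °C for 1 h with 200 nM protein in PBS, 2% BSA, salmon testes DNA and 50 µM zinc acetate, and washed. The protein was an N-terminal polyhistidine–DsRed transcription factor fusion from E. coli BL21-CodonPlus, purified on Ni–NTA.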
Chain of OsWRKY34 (Q0JBA9 entry or part of it): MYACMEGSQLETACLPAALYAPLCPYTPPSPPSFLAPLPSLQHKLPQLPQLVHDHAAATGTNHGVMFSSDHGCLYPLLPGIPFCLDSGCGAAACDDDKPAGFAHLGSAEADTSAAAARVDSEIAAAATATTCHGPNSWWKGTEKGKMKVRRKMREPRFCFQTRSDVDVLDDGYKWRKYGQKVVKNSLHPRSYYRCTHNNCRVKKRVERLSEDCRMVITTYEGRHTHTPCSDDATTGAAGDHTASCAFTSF
In the case of “TACCCTTTTTTTGGGTAGGGTGGGTTGGATTTATTTATTTCGGAGTCACCTAGTGCAG”, the binding signal is 12300 fluorescence intensity (a.u.).
For the sequence “CCCGTCGATCCACCGCGGGGACAAGCTCTAGATCTCTCTCCGGAGTCACCTAGTGCAG”, the binding signal is 8440 fluorescence intensity (a.u.).
Take “CCCAACCTCGCCGTCGCCGTCGCCGTCGCCGCCGTCTCCGCGGAGTCACCTAGTGCAG”: the binding signal was 10000 fluorescence intensity (a.u.).
For “CTCGCCTCGCCGCCTTTTCTTCGCCATCTTTTTCGATTTCCGGAGTCACCTAGTGCAG” the value was 18800 fluorescence intensity (a.u.); for “GAGTTCGGCCTTTCCGGTTTCCGGTTGTGTTGTGAGGAGTCGGAGTCACCTAGTGCAG”, 10600 fluorescence intensity (a.u.); for “GCGCTACGGACGGAAGAGACGGAGTGGCACGGAATAAAGACGGAGTCACCTAGTGCAG”, 61600 fluorescence intensity (a.u.).
For “TTTCCGCCGCGGCGAGGAGGAGGAGGAGGAGGAGGGGCGACGGAGTCACCTAGTGCAG” the value was 9980 fluorescence intensity (a.u.); for “TTGGGTGGGATTTAAACAGGGTATTAGTGGATAATGATGTCGGAGTCACCTAGTGCAG”, 9570 fluorescence intensity (a.u.).
Consider “ACTGTGGTTATCTTGCTATCTCTCCTACTCGCTCTGTCAACGGAGTCACCTAGTGCAG”, for which the binding signal was 16500 fluorescence intensity (a.u.).
For “CACGATGATTGTTGCTGCACCATAGTCTCCATGTGTGTACCGGAGTCACCTAGTGCAG” the value was 8410 fluorescence intensity (a.u.); for “CGAGGTGTGTCTCTCTCCCGTTCACCCGTCCGTATCCTTCCGGAGTCACCTAGTGCAG”, 11100 fluorescence intensity (a.u.).
With “ATGGAATCGATCACCTGCAATGCAACACCGTGCCATAATCCGGAGTCACCTAGTGCAG”, the binding signal is 8520 fluorescence intensity (a.u.).
For the sequence “TGATCTTTTGTTTCCTGCTTGGTATAGTATAAGCTCTCATCGGAGTCACCTAGTGCAG”, the binding signal is 8800 fluorescence intensity (a.u.).
For the sequence “AAGTTTAGGGTGAGCAATGTCTGGTTTTCGGGTTCAGGGGCGGAGTCACCTAGTGCAG”, the binding signal is 13300 fluorescence intensity (a.u.).
For “GCGCCCTCCGACTCCGACGGCTTCTTGTTCTCGTTGACGCCGGAGTCACCTAGTGCAG” the value was 8950 fluorescence intensity (a.u.).
For “CACCGTTAACTTTTTATTACGTATTTGACCATTTGTCTTACGGAGTCACCTAGTGCAG” the value was 10200 fluorescence intensity (a.u.); for “TGGATGGTACTCCCTCCTCTAAATGTTTGACGCCGTTGACCGGAGTCACCTAGTGCAG”, 14400 fluorescence intensity (a.u.).
In the case of “CGGGTAGGGTGGGGTGGGGCGGGGTGGGGTTGGCGGCGACCGGAGTCACCTAGTGCAG”, the binding signal is 39500 fluorescence intensity (a.u.).
For “ATTGGGGCGGCGGTGGCGGGCTAGGGTTTCGTAGATTCGACGGAGTCACCTAGTGCAG” the value was 9960 fluorescence intensity (a.u.).
“ACCCGCACACCGTCCCGTGCCAGCTGCCTCGCCACCGTTCCGGAGTCACCTAGTGCAG”: the binding signal was 11900 fluorescence intensity (a.u.).
For “TATATATATTTATCACCGGTTTATTTTGGTCTGGTCTTTTCGGAGTCACCTAGTGCAG” the value was 13000 fluorescence intensity (a.u.); for “CTCGAACCACTGACCATCCCGTCCACACTGCACCGCGCTACGGAGTCACCTAGTGCAG”, 8260 fluorescence intensity (a.u.).
As for “CTGCACATGATTTCAATCTACTATGGACATTCTCACTCTCCGGAGTCACCTAGTGCAG”, the figure is 12100 fluorescence intensity (a.u.); as for “CGAGAGAGAGAGGGGAGGGTTTTGGGTTGTGCTTAGGTTTCGGAGTCACCTAGTGCAG”, 13100 fluorescence intensity (a.u.).
For “GGGAGGGAGCCAGAGCGGCGGGCGTGGGGTTGGAGGAGGGCGGAGTCACCTAGTGCAG” the value was 9900 fluorescence intensity (a.u.).
“TACCTCCGTTTTTTAATAGATGACGCCGTTGACTTTTTCTCGGAGTCACCTAGTGCAG”: the binding signal was 25000 fluorescence intensity (a.u.).
As for “CACGCTTCGTCGTCGGATCGGGACGCCTTGCTGCCTCTGCCGGAGTCACCTAGTGCAG”, the figure is 8170 fluorescence intensity (a.u.); as for “CCTGCCCGGTGTGCTGTGACTTGCCGTTATCGTCACCGTTCGGAGTCACCTAGTGCAG”, 10200 fluorescence intensity (a.u.).
As for “CTTGTACATCTGTCTTGCTAGAGTCTTTCACAAGATTACACGGAGTCACCTAGTGCAG”, the figure is 8080 fluorescence intensity (a.u.).
Turning to “AGATTGTGGTGGGTGTTGATTGTGGTGATCTTGTCCCCTCCGGAGTCACCTAGTGCAG”, the binding signal is 13000 fluorescence intensity (a.u.).
As to “TTTCATGTCGCTCCTTGTCGTTGCTGCTCTTTGGGTGCAACGGAGTCACCTAGTGCAG”, the binding signal is 11100 fluorescence intensity (a.u.).
As for “TGGGTGGGTTGGGTGGGTGGGTGGGTGCGCGGCGGGTATGCGGAGTCACCTAGTGCAG”, the binding signal was 32800 fluorescence intensity (a.u.).
Turning to “GGAGGGTGGGGTAGGAGAGGATGCGGCGGGCGCCATGGCTCGGAGTCACCTAGTGCAG”, the binding signal is 8590 fluorescence intensity (a.u.).
As for “TAGCTATTGCTCGCTGGCCTACCATTAATTAGTATACTGTCGGAGTCACCTAGTGCAG”, the figure is 8800 fluorescence intensity (a.u.).
Turning to “TAAGATAAACGGTCAAACATTTGCTAAAAAGTCAACGGTGCGGAGTCACCTAGTGCAG”, the binding signal was 17300 fluorescence intensity (a.u.).
As for “GTCATCTTTGTTTGAGTCGGTTTTTAATTTTGTTTGCTTTCGGAGTCACCTAGTGCAG”, the figure is 17700 fluorescence intensity (a.u.); as for “CTAGATTCGTTTTTTATGGGGTGGAGGGAGTACATGCCTTCGGAGTCACCTAGTGCAG”, 12800 fluorescence intensity (a.u.); as for “ATGTGGGTGTGGCATTGTTGGTGTCGGCTGCGCCGCAGCCCGGAGTCACCTAGTGCAG”, 9630 fluorescence intensity (a.u.).
With “ACTCACGCTTTAACACCAGGAATCTTATCTCTATCTCATCCGGAGTCACCTAGTGCAG”, the binding signal was 8460 fluorescence intensity (a.u.).
“AAGACATGTGAATTTTGGTGGGATGTGGATGGGGAATTGACGGAGTCACCTAGTGCAG”: the binding signal is 9840 fluorescence intensity (a.u.).
As for “TAGATTCTCTTTCTATTTTCTTTCCACTTAGCTTAGATATCGGAGTCACCTAGTGCAG”, the figure is 9100 fluorescence intensity (a.u.); as for “GATGTGCCCTTTATTCACAACATTTAACAATTGTTACTTGCGGAGTCACCTAGTGCAG”, 8520 fluorescence intensity (a.u.).
